# Shown are actives, neighbours in structure and some others; about 7.1% of the full set was active somewhere.
# ELG1 DNA repair: inhibitors of ELG1-dependent DNA repair in HEK293T cells; HEK293T ELG1-luciferase reporter, luminescence, 16 h; DNA damage induced by 5-fluorouridine; AID 504467; actives 2.3% (n = 330,000); Potency, µM (series often up to 46.1 µM), for inactives: at the highest dose activity change, negative = inhibition, hits mostly inhibitors; also: % is scaled to controls: 0 for no effect and ±100 for the full control effect; nearly all actives have a fitted effect of over 55% in size
#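 DMSO vehicle served as the neutral condition. Each well held 2,000 cells given 5-fluorouridine plus compound; after 16 hr at 37 °C/5% CO2, ONE-Glo was added and luciferase measured 30 min later.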
# p53 reactivator: re-activators of mutant p53. AID 504706. Potency, µM (titrated, usually from 92.2 µM), without a hit: at the highest dose activity change, positive = activation, hits mostly activators. H1299 p53-A138V BP100-luciferase reporter, luminescence, 24 h. actives 0.063% (n = 320,000); also: % of control where 0% means no effect; nearly all actives have a fitted effect of over 45% in size
#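 H1299 (p53-null), stable ts p53-A138V + BP100-Luc; 1000 cells/well, Opti-MEM/10% FBS; cpd 4 pt, 1:5; 24 h, 37 deg C, 5% CO2; detection reagent 10 min RT; luminescence.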
# A-T KAP1 phos: candidate therapy for ataxia-telangiectasia. F2112 A-T fibroblasts, KAP-1 phosphorylation AlphaLISA; neocarzinostatin DNA damage 30 min before lysis. Potency, µM (highest dose often 57.5 µM), for inactives: top-dose activation, actives largely listed as activators. actives 0.19% (n = 320,000). AID 485349; also: % of control where 0% means no effect; nearly all actives have a fitted effect of over 45% in size
#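 hTERT-immortalized A-T patient fibroblasts (F2112), 500 cells/well in OPTI-MEM, 1% FBS, got compounds for 60 min, then NCS for 30 min at 37C. Lysates were then assayed for phospho-KAP-1 by AlphaLISA (anti-pKAP1 donor, anti-KAP1 acceptor beads), 6 hr at 25C.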
# ELG1 genotox: induces genotoxicity in HEK293T cells with luciferase-tagged ELG1 | HEK293T ELG1-luciferase reporter, luminescence, 16 h | Potency, µM (doses to about 46 µM), for the others: at the highest dose activity change, positive = activation, actives largely listed as activators | actives 1.3% (n = 330,000); also: % of control where 0% means no effect; nearly all actives have a fitted effect of over 60% in size
#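 Quantitative HTS format in 1536-well plates. HEK293T ELG1-luciferase reporter cells receive test compound and are incubated 16 hr at 37 °C, 5% CO2; ONE-Glo added, 30 min room temperature, then luminescence read.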
# SW480 rerep: induces DNA re-replication in SW480 colon adenocarcinoma cells. SW480 DNA re-replication, Hoechst DNA content imaging, 48 h. Potency, µM (titrated, usually from 46.1 µM), without a hit: at the highest dose re-replication activation, hits mostly activators. actives 1.8% (n = 340,000). AID 624297; also: % of control where 0% means no effect; nearly all actives have a fitted effect of over 55% in size
#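 SW480 cells exposed to compounds for 48 hr at 37 C, 5% CO2, then Hoechst-stained 40 min. Nuclear DNA content imaged by fluorescence scanning (405 nm excitation, 500-530 nm emission); re-replication scored as increased high-intensity nuclei.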
# MCF10A rereplic: DNA re-replication induction in MCF 10a cells; MCF 10A DNA re-replication, Hoechst nuclear intensity, 48 h; Potency, µM (series often up to 46.1 µM), for the others: at the top dose activity, positive = re-replication, most hits filed as activators; actives 2.9% (n = 350,000); also: % of control where 0% means no effect; nearly all actives have a fitted effect of over 50% in size
# Active calls of the source: *; ? = inconclusive; · = not tested or not shown; [ ] = remark or other dose. Calls follow the shape of the dose curve; as a rule, active = well fitted curve in the direction sought with a large enough effect; inconclusive = small, poorly fitted or top-dose-only effect, or another doubt; inactive = no such curve, though single readings can be large; an effect the other way counts as inactive or inconclusive. Potency is read from the fitted curve at half-maximal effect.
SMILES,ELG1 DNA repair,p53 reactivator,A-T KAP1 phos,ELG1 genotox,SW480 rerep,MCF10A rereplic
Fc1ccc(/C=N/NC(=S)Nc2cccnc2)cc1F,?,9%,15%,-2%,-14%,-2%
COC(=O)N/N=C/c1cn(CCCOc2ccccc2)c2ccccc12,16µM*,4%,4%,-5%,?,?
O=C(COc1ccccc1[N+](=O)[O-])NCCCN1CCCC1=O,20%,6%,9%,-2%,-11%,-4%
CC[C@@H]1C(c2ccc(F)cc2)=NN(c2ccccc2)[C@H]1C(=O)N1CCOC1=O,1%,0%,8%,0%,16%,?
O=C(Cc1ccc([N+](=O)[O-])cc1)NCc1cccnc1,13%,9%,1%,0%,-17%[9.22 µM],1%
CCOC(=O)c1cnc(-n2nc(C)cc2C)nc1NCc1ccccc1,?,-22%,3%,-21%,?,21µM*
O=C(O)c1ccc(CN2C(=O)CSC2=S)cc1,1%,-22%,-4%,-1%,14%,5.2µM*
C=CC(=O)Oc1ccc(N2Cc3ccccc3C2=O)cc1,·,·,·,·,12µM*,?
CC(C)Cn1c(N)c(C(=O)COC(=O)c2cc(C3CC3)nc3ccccc23)c(=O)n(C)c1=O,23µM*,8%,6%,-5%,21%,-8%
COc1ccc(S(=O)(=O)N2CCN(CCOc3ccc(Br)cc3)CC2)cc1OC,?,-11%,-2%,-7%,6%,6%
COc1ccc(/C=N/Nc2nc3ccccc3o2)cc1O,?,?,-4%,0.92µM*,-3%,8%
COc1cc(C2c3cc4c(cc3OC(NNC(N)=S)C2C)OCO4)cc(OC)c1OC (stereo not given),·,·,·,·,2.6µM*,1.5µM*
O=C(Nc1nc2ccccc2[nH]1)c1cccc(Br)c1,?,?,6%,2.1µM*,19%,6%
CNS(=O)(=O)c1cccc(C(=O)OCC(=O)c2ccc3[nH]c(=O)[nH]c3c2)c1,3%,-2%,9%,5%,1%,1%
O=C(Nc1nc2ccsc2c(=O)s1)C1CCC1,?,?,-2%,?,-4%,-2%
O=C(Nc1nnc(-c2ccccc2)o1)C1CCCN1S(=O)(=O)c1cccs1 (stereo not given),-10%,-6%,6%,-1%,-65%,-9%
CCc1cc(=O)oc2cc(C)cc(OCC(=O)NC(Cc3c[nH]c4ccc(O)cc34)C(=O)O)c12 (stereo not given),6%,8%,-9%,1%,-3%,-74%
C=CC(=O)N1c2ccccc2Sc2ccc(NC(=O)OCC)cc21,·,·,·,·,?,6.5µM*
CC(C)(C)c1ccc(C(=O)CC(=O)c2cc(Cl)ccc2O)cc1,1%,?,3%,?,?,?
CCOC(=O)c1c(-c2ccc(C)o2)csc1NC(=O)CN1CCCCC1,-10%,1%,20%,1%,1%,23µM*
CC1CCN(C(=O)COC(=O)c2ccc([N+](=O)[O-])o2)CC1,15%,1%,14%,-1%,21µM*,-19%
Cc1ccc(NC(=O)CSc2n[nH]c(-c3cccnc3)n2)cc1Cl,-1%,-1%,-3%,3%,-6%,-8%
O=[N+]([O-])c1ccc2nc(NCCCO)nc(-c3ccccc3)c2c1,?,-22%,·,-3%,24%,15µM*
Cc1ccc(C2CC(=O)Nc3cc4c(cc32)OCCO4)s1 (stereo not given),?,-12%,6%,21%,10%,24%
C[C@@H]([C@H](O)c1ccccc1)N(C)C(=S)Nc1ccccc1,2%,0%,4%,-1%,-17%,1%
SMILES,ELG1 DNA repair,p53 reactivator,A-T KAP1 phos,ELG1 genotox,SW480 rerep,MCF10A rereplic
Cc1ccc2oc(-c3cccc(NC(=O)C4CCCO4)c3)nc2c1 (stereo not given),?,2%,11%,21µM*,-1%,-3%
O=C(NC1CC1)c1ccc(Cl)c(S(=O)(=O)N2CCOCC2)c1,23%,2%,8%,1%,-3%,-2%
CN1CCc2nc3sc(C(=O)C45CC6CC(CC(C6)C4)C5)c(N)c3cc2C1,6%,-5%,23%,-5%,21µM*,9.2µM*
O=C1/C(=C\c2cc(Br)cc(Br)c2O)SC(=S)N1Cc1ccccc1,23µM*,1%,2%,-18%,8%,9.2µM*
Cc1cc(Cl)c(S(=O)(=O)N2CCN(c3ccc(F)cc3)CC2)cc1OCC(=O)NC1CCCCC1,8.2µM*,2%,·,-17%,0%,26%
O=C(CSc1nnc(C2CC2)n1C1CC1)c1ccc(Br)s1,28%,?,5%,17%,-7%,8%
Cc1ccc(NC2=CC(=O)C(=O)c3ccccc32)cc1,?,-36%,9%,-16%,5.8µM*,?
COc1cc(OC)c(C(=O)C=Cc2ccc(OC)c(OC)c2)c(OC)c1,·,·,·,·,18µM*,169%
O=C1N(c2ccccc2C(F)(F)F)O[C@]1(c1ccccc1)C1CCCC1,?,10%,0%,-3%,?,18µM*
O=c1oc2ccccc2cc1-c1nnc(NCc2ccco2)s1,?,?,·,?,13µM*,9.2µM*
COC(=O)c1cc(C)c(C)cc1NC1OC(CO)C(O)C1O (stereo not given),·,·,·,·,-2%,4%
CC(C)Oc1ccc(S(=O)(=O)N2CCOCC2)cc1NC(=O)Cc1cccs1,-12%,-2%,-7%,-1%,-74%,-15%
O=C(Nc1cccnc1)c1ccco1,15%,-1%,·,-3%,2%,25%
COc1cc([C@@H]2c3cc4c(cc3[C@@H](O[C@@H]3O[C@@H]5CO[C@@H](C)O[C@H]5[C@H](O)[C@H]3O)[C@H]3COC(=O)[C@H]23)OCO4)cc(OC)c1O,·,·,·,·,2.3µM*,?
CCCCS(=O)(=O)N1CCN(S(=O)(=O)c2cccs2)CC1,-2%,-3%,15%,4%,-8%,-17%
Cc1ccc(NC(=O)Nc2ccc(Cl)cc2)c(Br)c1,?,?,3%,?,3%,?
COC(=O)C1=C(C)NC(=O)/C1=C\c1cc(C)n(-c2ccccc2C)c1C,21µM*,1%,-1%,8%,7%,27%
O=C(CN1C(=O)C(=O)N(C2CCCC2)C1=O)Nc1ccc(Cl)cc1C(F)(F)F,0%,3%,3%,0%,-4%,-2%

# Screening data (PubChem BioAssay)
